# Measured values reported in PubChem BioAssay (NCI).
# About 83,000 compounds went through this panel and 20% of them were active in at least one assay; those are over-represented in the sample as a whole.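 Note: values are percent growth. 100 is the growth of untreated cells, values between 100 and 0 indicate rising inhibition; between -100 and 0 indicates cell death.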 A number with no mark means an inactive call. Calls of active or inactive are those of the source.
# Tested on: MOLT-4 leukemia
# Assay: NCI-60 one-dose screen, 48 h (100 = growth as untreated, 0 = no growth, -100 = all killed)
# Settings: 10 µM
# Description: Growth inhibition of the MOLT-4 human tumor cell line is measured as a screen for anti-cancer activity. Cells are grown in 96 well plates and exposed to the test compound for 48 hours. Compounds are tested at a single concentration, which is 10^-5 M for most compounds. The reported endpoint is percent growth (GI% or GIPRCNT), where numbers from 0 - 100% represent growth inhibition, and numbers from -100% - 0 represent cell death. For example, a value of 40 represents 60% growth inhibition. A value of 0 means no net growth occurred over the course of the experiment. A value of -40 indicates 40% of cells at the beginning of the experiment died by the end of the experiment. A value of -100 means all cells are dead at the end of the experiment.
# NCI-60 Human Tumor Cell Lines Screen was performed using the standard one-dose NCI protocol, which is described in more detail at https://dtp.cancer.gov/discovery_development/nci-60/default.htm.
# Compounds with GIPRCNT values below 10 were considered active. Activity score was based on GIPRCNT using the following formula: […]
# Score is 0 for GIPRCNT values of 100 or above, 50 for GIPRCNT values of 0, and 100 for GIPRCNT values of -100.
row,SMILES,growth
1,O=S(=O)(Oc1ccc(-c2ccc3sccc3c2)cc1)c1ccccc1,91.7%
2,COc1ccc(Cl)cc1Nc1nc(C(F)(F)F)ccc1C(=O)N/N=C/c1ccc(Cl)cc1,1.89% (active)
3,COc1cc(/C=C/c2cc(/C=C/c3ccc(O)c(OC)c3)n(C(=O)Nc3ccc(C)cc3)n2)ccc1O,0.114% (active)
4,Cc1ccc(C2=NN(c3ccc(S(C)(=O)=O)cc3)C(=O)CC2)cc1,20%
5,CCOC(=O)c1cc(C(=O)c2cc(OC)c(OC)c(OC)c2)n2c1ccc1c3cccnc3ccc12,31.4%
6,O=C1c2c(c(=O)[nH]c3ccccc23)CCN1Cc1ccccc1,105%
7,c1cnc2[nH]cc(-c3nc(-c4ccsc4)cs3)c2c1,79.6%
8,CC[C@H]1OC(=O)[C@H](C)[C@@H](O[C@H]2C[C@@](C)(OC)[C@@H](O)[C@H](C)O2)[C@H](C)[C@@H](O[C@@H]2O[C@H](C)C[C@H](N(C)C)[C@H]2O)[C@](C)(OC)C/C(C)=C2/O[C@@]1(C)C=C2C,1.08% (active)
9,CCOC(=O)C1=CSC2=NC3=C(CCC/C3=C\c3cc(OC)c(OC)c(OC)c3)C(c3cc(OC)c(OC)c(OC)c3)N12 (stereo not given),52.7%
10,O=C(/C=C/C=C/c1c(C2CC2)nc2ccccc2c1-c1ccc(F)cc1)c1cccs1,8.46% (active)
11,COc1ccc(-c2csc(NC(=O)c3ccc(Cc4n[nH]c(=O)c5cccnc45)cc3)n2)cc1,97.2%
12,COc1ccc(/C=c2\sc3n(c2=O)C(c2cc(OC)c(OC)c(OC)c2)C=C(c2ccc(OC)c(OC)c2)N=3)cc1OC (stereo not given),79.5%
13,Clc1ccc(/C=C2\CCCC3C2=Nc2ccccc2NC3c2ccc(Cl)cc2)cc1 (stereo not given),65.8%
14,O=C(COc1cccc(/C=C2\CSc3ccc(Cl)cc3C2=O)c1)c1ccc(Cl)cc1,-12.1% (active)
15,NS(=O)(=O)Oc1ccc(NC(=O)C2CCCCCC2)cc1,104%
16,CCN1CC(CCN2CCOCC2)C(C(c2ccccc2)c2ccccc2)C1=O (stereo not given),100%
17,COc1cc(/C=C/c2cc(/C=C/c3ccc(O)c(OC)c3)nc(N)n2)ccc1O,4.17% (active)
18,COc1ccccc1-n1c(-c2csc(NC(C)=O)n2)n[nH]c1=S,92.3%
19,O=C(Nc1ccccc1)Nc1ncnc2c1ncn2-c1ccccc1,94.1%
20,O=C1/C(=C/c2cccc(F)c2)Cc2ccccc21,112%

row,SMILES,growth
1,CNC(=O)c1cn(C2CC2)c2cc(N3CCN(C(=O)c4cc(OC)c(OC)c(OC)c4)CC3)c(F)cc2c1=O,99.7%
2,COc1ccc(-c2onc(N)c2-c2cc(OC)c3c(c2)OCO3)cc1,13.7%
3,Cc1ccc(-n2nnnc2N)c(C)c1,109%
4,CC[C@@H](C(=O)[C@@H](C)[C@@H](O)[C@H](C)[C@@H]1O[C@@H]([C@@H](CC)C(=O)O)CC[C@@H]1C)C1O[C@]2(C=CC(=O)[C@]3(CC[C@@](C)([C@H]4CC[C@](O)(CC)[C@H](C)O4)O3)O2)[C@H](C)C[C@@H]1C (stereo not given in full),40.6%
5,O=C1c2ccccc2-c2c1c1cccnc1c(=O)n2C[C@H](O)CO,9.69% (active)
6,N=C1S/C(=C/c2ccc(-c3ccc4c(c3)C(=O)NC4=O)o2)C(=O)N1c1ccc(Br)cc1,52.2%
7,COc1ccc(/C=C2\CCCC3C2=Nc2ccccc2NC3c2ccc(OC)cc2)cc1 (stereo not given),72%
8,CN1CCN(c2cc3c(cc2F)c(=O)c(C(=O)O)cn3-c2ccc(F)cc2)CC1,84.2%
9,COc1cc(-c2nc3ccccc3o2)cc(CN2CCCCC2)c1O,48.8%
10,CCN(CC)CCOc1cccc2c1C(=O)c1ccccc1C2=O,96.4%
11,CC1OC2CC(=O)OC2C2=C1C(=O)c1c(O)c3c(c(O)c1C2=O)C1CC(O)C3(O)C(C)O1 (stereo not given),-21.7% (active)
12,CC(C)C[C@H](NC(=O)Cn1cccc(CNC(=O)c2ccccc2)c1=O)B(O)O,-7.9% (active)
13,Nc1cc(-c2ccncc2)c[nH]c1=O,77.4%
14,CN(C)c1ccc(/C=N/NC(=O)c2cccc3ccccc23)c(Cl)c1,15.5%
15,CC(=O)N[C@H](C(=O)N[C@@H](CCCNC(=N)N)C(=O)N[C@@H](CCCCN)C(=O)N[C@@H](CCCNC(=N)N)C(=O)N[C@]1(C)CCCCCC/C=C\CCC[C@@](C)(C(=O)N[C@@H](CCCNC(=N)N)C(=O)N[C@@H](CCC(=O)O)C(=O)N[C@@H](CC(C)C)C(=O)N[C@H](C(=O)N[C@@H](CCC(=O)O)C(N)=O)C(C)C)NC(=O)[C@H](CCC(N)=O)NC(=O)[C@H](CC(C)C)NC(=O)[C@H](CC(C)C)NC(=O)[C@H](CCCNC(=N)N)NC(=O)[C@H](CCCNC(=N)N)NC(=O)[C@H](CC(C)C)NC1=O)C(C)C,34.6%
16,COC1OC(COS(=O)OC)C(O)C(O)C1OS(=O)OC (stereo not given),92.1%
17,CCCCCCCCCCCCCCCCCC[n+]1ccc2c(C)c3c(c(C)c2c1)c1cc(O)ccc1n3CC,19%
18,CC(=O)[C@H]1CC[C@]2(C)[C@@H]1CC[C@@H]1[C@@]3(C)CC(CCC#N)(CCC#N)C(=O)C(C)(C)[C@@H]3CC[C@]12C,96.3%
19,COc1cc(-c2nn(-c3cccc(NC(=O)NCCNS(=O)(=O)c4ccc(Cl)cc4)c3)cc2-c2ccncc2)ccc1Cl,12.1%
20,COc1cc2c(cc1NC(=O)C(Cl)Cl)-c1ccc(NC(=O)C(Cl)Cl)cc1C2,94.8%
